Experimental data published in PubChem BioAssay (Tox21).
Where “and” joins values, the source holds several entries; their conditions need not be identical. Equal values may be shown once. Records with an inconclusive call do not appear. A call without a number means that no potency is given here. More than one record can exist for a structure, and the calls need not agree. Calls of active or inactive are those of the source. Unless noted, the call rests on the fitted dose curve; in most records, active means well fitted curve in the direction sought with a large enough effect in the repeat runs; inconclusive means weak or mixed curves; inactive means no such curve, though single readings can be large; an effect the other way counts as inactive or inconclusive.

Legend:
[1] = qHTS assay to identify small molecule antagonists of the estrogen receptor alpha (ER-alpha) signaling pathway using the BG1 cell line in the presence of 0.1 nM 17-beta-estradiol - cell viability counter screen (AID 1259241); further: nearly all actives have a fitted effect of over 40% in size; further: potency means the concentration at half of the fitted maximal effect
Method in brief: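 Measures cytotoxicity alongside the ER-alpha antagonist readout: VM7Luc4E2 cells, charcoal-stripped serum, 0.1 nM 17beta-estradiol final, 22 hr compound incubation at 37C, CellTiter-Fluor fluorescence.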

[2] = qHTS assay to identify small molecule antagonists of the androgen receptor (AR) signaling pathway using the MDA cell line in the presence of 0.5 nM R1881 - cell viability counter screen (AID 1259242); further: nearly all actives have a fitted effect of over 45% in size; further: potency means the concentration at half of the fitted maximal effect
Method in brief: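 Live-cell protease activity was measured by CellTiter-Fluor fluorescence after 30 min. Before that, MDA-kb2 MMTV-luciferase cells had 16 hr at 37C without CO2, exposed to test compounds and 0.5 nM R1881 final.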

[3] = target: Estrogen receptor (Homo sapiens) (UniProt P03372); assay: qHTS assay to identify small molecule antagonists of the estrogen receptor alpha (ER-alpha) signaling pathway using the BG1 cell line in the presence of 0.1 nM 17-beta-estradiol (AID 1259244); further: nearly all actives have a fitted effect of over 50% in size; further: potency means the concentration at half of the fitted maximal effect
Chain of Estrogen receptor (Homo sapiens) (P03372 whole entry, looked up): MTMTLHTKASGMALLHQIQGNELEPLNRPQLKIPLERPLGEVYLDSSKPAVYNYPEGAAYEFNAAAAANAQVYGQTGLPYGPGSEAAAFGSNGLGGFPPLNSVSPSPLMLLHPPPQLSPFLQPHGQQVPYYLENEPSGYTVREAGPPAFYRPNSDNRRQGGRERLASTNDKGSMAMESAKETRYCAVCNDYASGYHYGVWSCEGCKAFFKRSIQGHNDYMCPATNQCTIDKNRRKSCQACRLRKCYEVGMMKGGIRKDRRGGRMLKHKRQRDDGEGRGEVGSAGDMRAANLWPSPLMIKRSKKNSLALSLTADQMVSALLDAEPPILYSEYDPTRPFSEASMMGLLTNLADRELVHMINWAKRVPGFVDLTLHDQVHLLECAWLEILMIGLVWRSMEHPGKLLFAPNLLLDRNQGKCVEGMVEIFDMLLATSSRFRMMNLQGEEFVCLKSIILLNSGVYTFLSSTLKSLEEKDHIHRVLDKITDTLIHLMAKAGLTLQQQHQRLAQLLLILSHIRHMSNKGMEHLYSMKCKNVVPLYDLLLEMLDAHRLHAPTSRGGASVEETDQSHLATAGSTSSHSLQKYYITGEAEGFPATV
Method in brief: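 Luciferase luminescence (ONE-Glo, 30 min at room temperature) was read after 22 hr at 37C exposure to compounds plus 17beta-estradiol at 0.1 nM final. Cells were VM7Luc4E2 with endogenous ER-alpha and an ERE-driven luciferase, pre-cultured 5 days in hormone-depleted medium.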

[4] = qHTS assay to identify small molecule HDAC inhibitors (AID 1259364); further: top concentration of the series differs between compounds; nearly all actives have a fitted effect of over 45% in size
Method in brief: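 Luminescence read after 30 min room-temperature HDAC-Glo incubation measures cellular class I/II HDAC activity. Compounds were applied for 2 hr at 37 C to HCT-116 wild-type cells seeded the day before.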

[5] = qHTS assay to identify small molecule HDAC inhibitors - cell viability counter screen (AID 1259365); further: nearly all actives have a fitted effect of over 50% in size; further: potency means the concentration at half of the fitted maximal effect
Method in brief: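 Following a 2hr exposure of overnight-plated wild-type HCT-116 cells to DMSO-delivered compounds, CellTiter-Glo was added and luminescence recorded after 30min at room temperature.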

[6] = qHTS assay to identify small molecule agonists of the sonic hedgehog signaling (Shh) pathway - cell viability counter screen (AID 1259366); further: nearly all actives have a fitted effect of over 50% in size; further: potency means the concentration at half of the fitted maximal effect
Method in brief: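 After a 4hr attachment at 37C, NIH/3T3 cells bearing an integrated Gli1-driven luciferase reporter were dosed with compounds. Treatment lasted 24hr, with the final hour including CellTiter-Fluor for a fluorescence viability measurement.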

[7] = qHTS assay to identify small molecule antagonists of the sonic hedgehog signaling (Shh) pathway - cell viability counter screen (AID 1259367); further: nearly all actives have a fitted effect of over 55% in size; further: potency means the concentration at half of the fitted maximal effect
Method in brief: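 Tox21 library chemicals were tested on a Gli1-Luc NIH/3T3 clone (2,000 cells/well) stimulated by conditioned medium; viability was quantified as fluorescence from CellTiter-Fluor reagent added at 23 hr.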

[8] = qHTS assay to identify small molecule agonists of the sonic hedgehog signaling (Shh) pathway (AID 1259368; calls by dose curve;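 further: NIH/3T3-derived 3T3Gli1-Luc cells carrying a stable Gli1-driven firefly luciferase reporter; series mostly up to about 92 µM; nearly all actives have a fitted effect of over 15% in size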)
Method in brief: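 Luminescence was read after 30 min at room temperature with luciferase reagent. Before that, 3T3Gli1-Luc cells (NIH/3T3 clone, stable Gli1-Luc reporter; 2,000/well) were exposed to compounds for 24 hr at 37C, 5% CO2, compounds being added 4 hr post-plating.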

[9] = qHTS assay to identify small molecule antagonists of the sonic hedgehog signaling (Shh) pathway (AID 1259369; calls by dose curve; further: nearly all actives have a fitted effect of over 45% in size; further: potency means the concentration at half of the fitted maximal effect)
Method in brief: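 Antagonist mode: compound added to 3T3 Gli1-Luc cells followed by conditioned-medium stimulation, 24 h at 37 C, 5% CO2. Inhibition taken as loss of Gli1-driven luciferase luminescence.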

[10] = qHTS assay to identify small molecule agonists of the androgen receptor (AR) signaling pathway in the presence of an antagonist - cell viability counter screen (AID 1259379); further: nearly all actives have a fitted effect of over 25% in size; further: potency means the concentration at half of the fitted maximal effect
Method in brief: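 Cytotoxicity counter-screen run in the same wells as the nilutamide-challenged (3.0 µM final) AR agonist assay in MDA-kb2 cells. Compounds tested at 15 concentrations for 16 h, 37 °C without CO2; CellTiter-Fluor fluorescence read.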

[11] = qHTS assay to identify small molecule agonists of the estrogen receptor beta (ER-beta) signaling pathway - cell viability counter screen (AID 1259380); further: nearly all actives have a fitted effect of over 30% in size; further: potency means the concentration at half of the fitted maximal effect
Method in brief: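 Cell viability counter screen: CellTiter-Glo luminescence (30 min, room temperature) measured in the same wells as the beta-lactamase readout, after 16 hr compound exposure at 37C of ER-beta-bla HEK293T cells in 2% charcoal-stripped FBS medium.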

[12] = qHTS assay to identify small molecule antagonists of the estrogen receptor beta (ER-beta) signaling pathway - cell viability counter screen (AID 1259382); further: nearly all actives have a fitted effect of over 55% in size; further: potency means the concentration at half of the fitted maximal effect
Method in brief: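 Cytotoxicity was measured in the same wells by CellTiter-Glo luminescence after 30 min at room temperature. Cells were ER-beta-bla HEK293T in charcoal-stripped serum, given compound together with 1 nM E2 and incubated 16 h at 37C.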

[13] = target: Estrogen receptor (Homo sapiens) (UniProt P03372); assay: qHTS assay to identify small molecule agonists of the estrogen receptor alpha (ER-alpha) signaling pathway in the presence of an antagonist (AID 1259383; calls by dose curve; further: nearly all actives have a fitted effect of over 15% in size; further: potency means the concentration at half of the fitted maximal effect; on activation: top concentration of the series differs between compounds)
Method in brief: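 Agonist-mode confirmation run in the presence of 10.0nM (final) ICI-182,780 antagonist. The reporter was ERE-driven luciferase in VM7Luc4E2 cells, grown in charcoal-stripped serum. Cells were exposed to 15-concentration compound series for 22hr, then ONE-Glo luminescence was read.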

[14] = target: Estrogen receptor beta (Homo sapiens) (UniProt Q92731); assay: qHTS assay to identify small molecule agonists of the estrogen receptor beta (ER-beta) signaling pathway (AID 1259377; active means well fitted activation curve with a large enough effect in the signal ratio in the repeat runs, not every such curve was filed as active; the % refers to the signal ratio)
Chain of Estrogen receptor beta (Homo sapiens) (Q92731 whole entry, looked up): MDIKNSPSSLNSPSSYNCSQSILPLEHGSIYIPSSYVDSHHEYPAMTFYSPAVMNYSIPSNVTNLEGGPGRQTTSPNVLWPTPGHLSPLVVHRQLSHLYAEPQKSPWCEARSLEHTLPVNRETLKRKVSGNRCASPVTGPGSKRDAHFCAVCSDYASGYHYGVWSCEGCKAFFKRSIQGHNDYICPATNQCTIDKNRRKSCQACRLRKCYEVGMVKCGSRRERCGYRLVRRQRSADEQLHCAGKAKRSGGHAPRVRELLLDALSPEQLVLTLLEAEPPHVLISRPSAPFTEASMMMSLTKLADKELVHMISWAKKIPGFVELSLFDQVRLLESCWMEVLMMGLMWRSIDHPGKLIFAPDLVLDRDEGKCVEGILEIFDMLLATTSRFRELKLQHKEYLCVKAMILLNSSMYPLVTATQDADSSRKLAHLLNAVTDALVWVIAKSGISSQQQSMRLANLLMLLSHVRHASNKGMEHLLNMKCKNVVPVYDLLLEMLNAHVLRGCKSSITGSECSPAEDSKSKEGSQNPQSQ
Method in brief: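 In HEK293T cells bearing a UAS-beta-lactamase reporter under ER-beta control, DMSO-delivered compounds were incubated for 16 hr at 37C. Activity was detected as fluorescence 2 hours after LiveBLAzer B/G FRET substrate addition.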

[15] = target: Estrogen receptor beta (Homo sapiens) (UniProt Q92731); assay: qHTS assay to identify small molecule antagonists of the estrogen receptor beta (ER-beta) signaling pathway (AID 1259378; active means well fitted inhibition curve with a large enough effect in the signal ratio in the repeat runs, not every such curve was filed as active; the % refers to the signal ratio; further: potency means the concentration at half of the fitted maximal effect)
Method in brief: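 ER-beta-UAS-bla HEK293T cells in 2% charcoal-stripped FBS medium treated with compound plus 1nM final 17-beta-estradiol for 16 hr at 37C. Beta-lactamase reporter read by FRET substrate fluorescence after 2 hours at room temperature.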

[16] = qHTS assay to identify small molecule agonists or antagonists of the thyroid stimulating hormone receptor (TSHR) signaling pathway - wild type cell line counter screen (AID 1259384; calls by dose curve)
Method in brief: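 Wild-type Hek293 cells, 800/well, 18 h at 37C, then compound with Ro20-1724 for 30 min RT. cAMP by HTRF (cAMP-d2/anti-cAMP cryptate), 1 h RT, fluorescence read. 15 concentrations, triplicates.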

[17] = target: Thyrotropin receptor (Homo sapiens) (UniProt P16473); assay: qHTS assay to identify small molecule antagonists of the thyroid stimulating hormone receptor (TSHR) signaling pathway (AID 1259385; calls by dose curve; further: nearly all actives have a fitted effect of over 20% in size; further: potency means the concentration at half of the fitted maximal effect)
Chain of Thyrotropin receptor (Homo sapiens) (P16473 whole entry, looked up): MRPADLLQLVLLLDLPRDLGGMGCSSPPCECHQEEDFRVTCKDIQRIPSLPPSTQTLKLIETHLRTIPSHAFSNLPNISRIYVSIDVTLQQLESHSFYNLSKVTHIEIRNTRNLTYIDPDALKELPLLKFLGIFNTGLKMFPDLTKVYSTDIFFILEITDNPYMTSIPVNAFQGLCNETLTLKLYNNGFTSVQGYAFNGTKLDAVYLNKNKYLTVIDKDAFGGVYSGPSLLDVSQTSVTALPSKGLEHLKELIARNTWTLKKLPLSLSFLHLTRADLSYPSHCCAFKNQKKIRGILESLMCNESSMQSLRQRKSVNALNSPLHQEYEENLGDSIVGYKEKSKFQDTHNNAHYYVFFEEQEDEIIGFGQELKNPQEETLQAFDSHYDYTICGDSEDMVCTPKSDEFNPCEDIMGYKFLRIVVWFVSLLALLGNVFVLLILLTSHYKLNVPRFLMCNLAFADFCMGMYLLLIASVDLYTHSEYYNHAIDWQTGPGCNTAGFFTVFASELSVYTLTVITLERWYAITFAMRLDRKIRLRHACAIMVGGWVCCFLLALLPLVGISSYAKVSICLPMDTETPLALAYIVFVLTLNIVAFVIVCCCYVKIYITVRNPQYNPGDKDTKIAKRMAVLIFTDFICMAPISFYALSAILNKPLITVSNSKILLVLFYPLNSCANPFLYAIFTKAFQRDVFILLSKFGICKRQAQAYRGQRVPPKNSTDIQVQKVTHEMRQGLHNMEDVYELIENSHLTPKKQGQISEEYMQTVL
Method in brief: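 TSHR-HEK293 cells (800/well) plated 18 h, then compounds with Ro20-1724 and TSH at 1.5 ng/mL final, 30 min at room temperature. cAMP quantified by HTRF (cAMP-d2/anti-cAMP-cryptate, 1 h); 15 concentrations in triplicate.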

[18] = qHTS assay to identify small molecule phospholipidosis (PLD) inducers (AID 1259344; active means well fitted curve in the direction sought with a large enough effect; an effect the other way counts as inactive or inconclusive)
Method in brief: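 Image-based: LipidTOX Red pit count/intensity per well and per cell; HepG2, 24 h compound at 37 C, PFA fixation, Hoechst counterstain.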

[19] = target: Androgen receptor (Homo sapiens) (UniProt P10275); assay: qHTS assay to identify small molecule agonists of the androgen receptor (AR) signaling pathway in the presence of an antagonist (AID 1259381; calls by dose curve; further: nearly all actives have a fitted effect of over 15% in size)
Chain of Androgen receptor (Homo sapiens) (P10275 whole entry, looked up): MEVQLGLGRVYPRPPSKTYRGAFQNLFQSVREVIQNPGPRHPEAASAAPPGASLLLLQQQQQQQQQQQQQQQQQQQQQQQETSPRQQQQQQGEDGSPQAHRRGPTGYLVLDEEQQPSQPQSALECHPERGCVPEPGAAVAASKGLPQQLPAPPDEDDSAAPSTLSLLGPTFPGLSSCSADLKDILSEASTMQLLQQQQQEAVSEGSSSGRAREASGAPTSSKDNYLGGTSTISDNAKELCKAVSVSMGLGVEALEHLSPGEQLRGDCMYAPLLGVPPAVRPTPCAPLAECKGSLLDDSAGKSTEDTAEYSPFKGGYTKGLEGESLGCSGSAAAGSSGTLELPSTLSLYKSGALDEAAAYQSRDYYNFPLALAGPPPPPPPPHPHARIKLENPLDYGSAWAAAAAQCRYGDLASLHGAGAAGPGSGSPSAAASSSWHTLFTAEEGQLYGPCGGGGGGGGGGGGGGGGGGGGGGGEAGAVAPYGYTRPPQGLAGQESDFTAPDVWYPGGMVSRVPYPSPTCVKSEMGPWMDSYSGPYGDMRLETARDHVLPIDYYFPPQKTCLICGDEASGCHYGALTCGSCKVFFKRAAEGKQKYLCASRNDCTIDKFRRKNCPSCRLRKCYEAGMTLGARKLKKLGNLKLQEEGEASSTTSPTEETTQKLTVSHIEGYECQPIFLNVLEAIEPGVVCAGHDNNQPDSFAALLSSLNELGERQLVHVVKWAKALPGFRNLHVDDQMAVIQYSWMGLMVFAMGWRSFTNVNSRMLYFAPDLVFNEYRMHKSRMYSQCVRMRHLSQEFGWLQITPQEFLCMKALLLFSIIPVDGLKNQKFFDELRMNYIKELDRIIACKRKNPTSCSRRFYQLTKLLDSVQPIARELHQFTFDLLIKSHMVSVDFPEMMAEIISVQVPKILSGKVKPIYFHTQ
Method in brief: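 Agonist-mode confirmation run against 3.0 uM final nilutamide: compounds titrated at 15 concentrations onto MDA-kb2 MMTV-luciferase reporter cells. Luminescence measured with ONE-Glo following 16 hr incubation, 37C, 0% CO2.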

Structure (SMILES) | Potency [1] | Potency [2] | Potency [3] | Potency [4] | Potency [5] | Potency [6] | Potency [7] | Potency [8] | Potency [9] | Potency [10] | Potency [11] | Potency [12] | Potency [13] | Potency [14] | Potency [15] | outcome [16] | Potency [17] | Potency [18] | Potency [19]
CCCCC(CC)COP(=O)(O)OCC(CC)CCCC (centres undefined) | inactive | inactive | inactive | inactive | inactive | inactive | inactive | inactive | inactive | inactive | 68.7 µM (active) and 7.7 µM (active) | 68.7 µM (active) and 68.6 µM (active) | inactive | – | – | – | – | – | –
C[C@]12CCC(=O)C=C1CC[C@@H]1[C@@H]2[C@@H](O)C[C@@]2(C)[C@H]1CC[C@]2(O)C(=O)COC(=O)CCC(=O)O | inactive | inactive | inactive | inactive | inactive | inactive | inactive | inactive | inactive | inactive | inactive | – | – | inactive | inactive | inactive | inactive | – | –
CSc1ccc(/C=C2/C(C)=C(CC(=O)O)c3cc(F)ccc32)cc1 | inactive | inactive | inactive | inactive | inactive | – | inactive | inactive | inactive | inactive | 10.6 µM (active) | – | – | – | – | inactive | inactive | inactive | inactive
CCC(CN)=C(c1ccccc1)c1ccccc1 | inactive | inactive | inactive | inactive | inactive | inactive | inactive | inactive | – | – | 21.1 µM (active) | – | – | inactive | 23.7 µM (active) | inactive | – | – | inactive
N/C(=N\N=C\c1ccc(Cl)cc1)N/N=C/c1ccc(Cl)cc1 | inactive | inactive | inactive | inactive | inactive | inactive | inactive | inactive | – | 29.8 µM (active) | 29.8 µM (active) | – | inactive | inactive | – | inactive | – | inactive | –
CC1=NC(C)OC1C (centres undefined) | inactive | inactive | inactive | inactive | inactive | inactive | – | inactive | – | inactive | inactive | – | inactive | – | – | inactive | inactive | – | inactive
CCCCCCCC(=O)[O-].CCCCCCCC(=O)[O-].[Zn+2] | inactive | inactive | inactive | inactive | inactive | inactive | inactive | inactive | inactive | inactive | inactive | inactive | inactive | inactive | inactive | – | – | – | –
CCCCCCCC[P+](CCCCCCCC)(CCCCCCCC)CCCCCCCC | 21.6 µM (active) | 4.3 µM (active) | 430 nM (active) | inactive | 34.2 µM (active) | 12.1 µM (active) | 17.1 µM (active) | inactive | 0.483 µM (active) | 2.42 µM (active) | 8.58 µM (active) | 10.8 µM (active) | inactive | – | – | inactive | 68.2 µM (active) | – | –
Cc1cccc(CN2CCN(C(c3ccccc3)c3ccc(Cl)cc3)CC2)c1 (centres undefined) | inactive | inactive | inactive | inactive | inactive | inactive | inactive | inactive | inactive | inactive | inactive | – | – | inactive | – | inactive | – | inactive | –
NC(=O)NS(=O)(=O)c1ccc(N)cc1 | inactive | inactive | inactive | inactive | inactive | inactive | inactive | inactive | inactive | inactive | inactive | inactive | – | inactive | inactive | inactive | inactive | inactive | –
Cc1cccc2c1cc1ccc3cccc4ccc2c1c34 | inactive | inactive | inactive | inactive | inactive | inactive | inactive | inactive | inactive | – | inactive | inactive | inactive | – | – | – | – | – | –
COC(=O)C1=C(C)NC(C)=C(C(=O)OCC(C)C)C1c1ccccc1[N+](=O)[O-] (centres undefined) | inactive | inactive | 48.6 µM (active) and inactive | inactive | inactive | 30.6 µM (active) | 61.1 µM (active) | inactive | 12.2 µM (active) | inactive | – | inactive | inactive | – | – | inactive | inactive | inactive | –
Cn1cc(C(=O)[C@@H]2CCc3nc[nH]c3C2)c2ccccc21 | inactive | inactive | inactive | inactive | inactive | inactive | – | inactive | 15 µM (active) | inactive | – | – | inactive | inactive | inactive | inactive | inactive | inactive | –
c1cc(C(c2ccc(OCC3CO3)cc2)c2ccc(OCC3CO3)cc2)ccc1OCC1CO1 (centres undefined) | inactive | inactive | inactive | inactive | inactive | 61.1 µM (active) | – | inactive | 54.5 µM (active) | inactive | – | – | inactive | – | – | inactive | – | – | inactive
CCCCCCCCOC(=O)c1ccc(O)cc1 | inactive | inactive | inactive | inactive | inactive | inactive | inactive | inactive | – | inactive | 54.3 µM (active) and 48.6 µM (active) | 43.1 µM (active) | 54.5 µM (active) | inactive | – | inactive | inactive | – | –
C[C@H](CCC(=O)O)[C@H]1CC[C@H]2[C@@H]3CC[C@@H]4C[C@H](O)CC[C@]4(C)[C@H]3CC[C@]12C | inactive | inactive | inactive | inactive | inactive | inactive | inactive | inactive | – | inactive | 48.4 µM (active) and 48.6 µM (active) | 19.3 µM (active) | inactive | – | – | – | – | – | –
